An excerpt weighted towards active compounds, which were near 22% of everything screened.
LmPK inhibitor: qHTS Assay for Inhibitors of Leishmania Mexicana Pyruvate Kinase (LmPK); purified LmPK, Kinase-Glo ATP luminescence, 1 h; Q27686; 290,000 tested, 0.37% active; Potency, µM (highest dose often 57.5 µM), for the others: at the highest dose activity change, negative = inhibition, actives largely listed as inhibitors; also: potency is read from the fitted curve at half-maximal effect; % is scaled to controls: 0 for no effect and ±100 for the full control effect
Target sequence (Q27686 whole entry, looked up): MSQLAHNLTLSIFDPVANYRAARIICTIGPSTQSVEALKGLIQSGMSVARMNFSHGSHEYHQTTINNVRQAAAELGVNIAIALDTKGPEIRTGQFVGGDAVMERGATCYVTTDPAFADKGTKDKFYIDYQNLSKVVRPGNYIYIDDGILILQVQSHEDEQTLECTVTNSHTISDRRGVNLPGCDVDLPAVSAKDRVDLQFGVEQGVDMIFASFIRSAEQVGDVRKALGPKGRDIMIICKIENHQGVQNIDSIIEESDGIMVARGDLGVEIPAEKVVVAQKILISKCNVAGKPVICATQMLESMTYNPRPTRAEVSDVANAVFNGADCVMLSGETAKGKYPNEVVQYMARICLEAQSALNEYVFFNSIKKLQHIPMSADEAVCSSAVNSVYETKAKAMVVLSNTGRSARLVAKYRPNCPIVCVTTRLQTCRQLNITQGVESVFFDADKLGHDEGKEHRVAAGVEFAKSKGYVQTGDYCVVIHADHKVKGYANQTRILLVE
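Purified LmPK (0.1 nM) converted ADP (0.1 mM) to ATP with PEP (0.5 mM) in imidazole buffer pH 7.2 with KCl and MgCl2, 1 h at room temperature. ATP was read by Kinase-Glo luminescence; data normalized to uninhibited and no-enzyme controls.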
CHX counter: Cycloheximide Counterscreen for Small Molecule Inhibitors of Shiga Toxin. cell reporter, cycloheximide protein synthesis inhibition counterscreen. max response, %. 300,000 tested, 12% active. AID 2314, 2010; in the data active = max response mostly above about 13%, no sharp cut-off; inactive = mostly below about 14%; also: read at 38.3 µM for the half of the compounds with a filed dose; 0% is about no effect
Pf growth 96h: Primary qHTS for delayed death inhibitors of the malarial parasite plastid, 96 hour incubation. Potency, µM (highest dose often 28.7 µM), for the others: top-dose activity change, negative = inhibition, hits mostly inhibitors. P. falciparum luciferase reporter growth, 96 h. 320,000 tested, 6.9% active; also: potency is read from the fitted curve at half-maximal effect; % is scaled to controls: 0 for no effect and ±100 for the full control effect
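Erythrocytes infected with luciferase-expressing P. falciparum were dispensed at 2% hematocrit and 0.05% parasitemia (final), then incubated with compounds 96 hours at 37 C in 5% CO2. Luminescence after detection reagent addition reported growth.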
Shiga inhibitor: A qHTS for Small Molecule Inhibitors of Shiga Toxin. Vero cells, Shiga toxin protein synthesis inhibition reporter. inhibition, % at 38.7 µM. 290,000 tested, 9.2% active. AID 2315, 2010; in the data active = inhibition mostly above about 28%, no sharp cut-off; inactive = mostly below about 43%; also: 0% is about no effect
Pf growth 48h: Primary qHTS for delayed death inhibitors of the malarial parasite plastid, 48 hour incubation; P. falciparum luciferase growth in erythrocytes, 48 h; 310,000 tested, 5.9% active; Potency, µM (highest dose often 28.7 µM), for the others: top-dose activity change, negative = inhibition, usual class: inhibitors; also: potency is read from the fitted curve at half-maximal effect; % is scaled to controls: 0 for no effect and ±100 for the full control effect
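A one-generation exposure of luciferase-tagged malaria parasites in RPMI 1640/Albumax erythrocyte culture, 37 C and 5% CO2. Inhibition is inferred from decreased luminescence after adding detection reagent.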
Active calls of the source: *; i = inactive; ? = inconclusive; · = not tested or not shown. Unless noted, calls follow the shape of the dose curve; as a rule, active = well fitted inhibition curve with a large enough effect; inconclusive = small, poorly fitted or top-dose-only effect, or another doubt; inactive = no such curve, though single readings can be large or run the other way.

SMILES	LmPK inhibitor	CHX counter	Pf growth 96h	Shiga inhibitor	Pf growth 48h
CC(=O)c1ccc(OCCCC(=O)OCC(=O)Nc2ccc3[nH]c(=O)[nH]c3c2)cc1	·	·	35.3%	·	54.4%
CCCC(=O)N1CCN(c2ccc(NC(=O)c3ccc([N+](=O)[O-])o3)cc2)CC1	-5.5%	-18.2	114.2%	-32.9	16.5µM*
O=C1CC(N2CCSCC2)C(=O)N1c1ccc(F)cc1 (centres undefined)	-3.7%	-1.6	22.5%	-1.7	3.3%
CCc1c(C)nc2cc(-c3ccc(Cl)cc3)[nH]n2c1=O	2.1%	35.2*	0.0%	34.8*	?
CC1(C)CC(=O)c2c(O)cc(OCc3ccc(Br)cc3)cc2O1	-3.1%	48.6*	75.4%	69.6*	·
Cc1cccc(N(CC(=O)NCCc2ccccc2)C(=O)c2csnn2)c1	-0.3%	6.5	5.0%	-6.7	0.3%
O=C(c1cccnc1)N1CCN(S(=O)(=O)c2ccc(Cl)cc2)CC1	-7.9%	-2.9	4.15µM*	-3.0	-20.9%
Cc1c(Cl)cccc1NC(=O)CCN1CCC(C(N)=O)CC1	0.1%	-3.5	-18.3%	·	-17.1%
CCOC(=O)N1CCN(Cc2cc(=O)oc3cc4c(cc23)CCC4)CC1	0.7%	-0.9	4.65µM*	-25.3	?
Cn1c(CCNC(=O)c2ccccc2)nc2cc(NC(=O)c3ccco3)ccc21	-0.7%	18.0	·	82.3	39.7%
Clc1ccc(Nc2nnc(Cc3ccncc3)c3ccccc23)cc1	·	·	6.75µM*	·	13.5µM*
O=C(CSc1ccc(-c2cccnc2)nn1)Nc1ccc(Br)cc1	-4.3%	-3.0	?	-5.1	-17.1%
COc1ccc(-c2nnc(SC)o2)c(OC)c1	2.9%	21.1*	-0.4%	71.6*	100.1%
O=C(Nc1nnc(CSCc2ccccc2F)s1)c1cccc([N+](=O)[O-])c1	2.0%	-3.2	13.1µM*	-8.6	18.7%
CC1CN(c2ccc([N+](=O)[O-])nc2)CC(C)O1 (centres undefined)	1.3%	14.0	2.0%	-5.4	-10.7%
CC(OC(=O)c1ccc(S(=O)(=O)NCc2ccco2)cc1)C(=O)Nc1ccc(Cl)cn1 (centres undefined)	6.2%	37.6*	1.1%	68.4*	1.8%
CCOc1cccc(C(=O)Nc2ccc3ccccc3c2)c1	-3.8%	20.6*	-55.0%	36.8	110.4%
COC(=O)c1sccc1NC(=O)/C=C\c1ccc(Cl)cc1Cl	2.5%	3.9	57.2%	24.1	·
C=CCNC(=O)Cn1nnc(-c2ccc(-c3ccc(OC)cc3)cc2)n1	0.1%	22.7*	10.4%	51.0*	100.3%
CCOC(=O)C1CCCN(C(=O)CCCn2nnnc2CN2CCC(C)CC2)C1 (centres undefined)	-0.3%	-1.8	?	-7.7	5.6%
CN(C)CCN(C(=O)c1ccc(C(=O)c2ccccc2)cc1)c1nc2cc3c(cc2s1)OCO3	2.6%	10.3*	11.7%	21.4	12.8%
COc1ccc(CNC(=O)CN=C2NC(=O)C(c3ccccc3)(c3ccccc3)N2)cc1	-1.2%	11.5	21.5%	31.3*	10.2%
Cc1cc2ncc(-c3cccc(Cl)c3)cn2n1	2.7%	47.6*	127.7%	75.5*	i
COc1ccc(Nc2nc(N)nc(CN3CCC(Cc4ccccc4)CC3)n2)cc1	-2.3%	-4.5	-26.6%	-9.1	5.86µM*
Nc1nc2c(nc(SCc3ccccc3Br)n2C2OC(CO)C(O)C2O)c(=O)[nH]1 (centres undefined)	2.6%	-7.8	11.4%	-15.5	5.8%
CCCc1cc2c(=O)c(-c3cscn3)c(C(=O)OCC)oc2cc1O	2.4%	6.9	-1.7%	31.4	30.9%
